Exocytosis inh – blocks lytic granule exocytosis; inhibition, % at 10 µM; TALL-104 LAMP-1 surface exposure, flow cytometry; cells stimulated with thapsigargin and PMA; actives 0.66% (n = 360,000);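 active = inhibition above about 55%, limit read from the data; inconclusive = no clear call, values can overlap the other calls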
GC-A act – GC-A (human) enzyme activation. P16066. HEK293 GC-A cells, cGMP TR-FRET, EC30 ANP; 0% at EC30 ANP, 100% saturating ANP. activation, % at 10 µM. actives 0.14% (n = 370,000). AID 1671463; in the data active = activation above about 40%
Myeloid diff MLP – myeloid differentiation induction; ER-HoxA9 myeloid progenitors, lysozyme-GFP differentiation, flow cytometry; calls only at 10 µM; actives 1% (n = 360,000);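 active = normalized GFP-positive differentiation at or above the plate's own cutoff, the solvent-only control mean plus 3 SD; inconclusive = no clear call, values can overlap the other calls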;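 note: cells exposed to compound for four days before flow analysis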
NPR2 activator – GC-B (human) receptor activation; P20594; activation, % at 10 µM; HEK293-GC-B cells, CNP EC30, cGMP TR-FRET; 0% at EC30 CNP, 100% saturating CNP; AID 1920062; actives 0.11% (n = 370,000);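 active = activation at 10 µM reaching about 35% in either raw or pattern-adjusted values, limit read from the data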
Target sequence (P20594 whole entry, looked up): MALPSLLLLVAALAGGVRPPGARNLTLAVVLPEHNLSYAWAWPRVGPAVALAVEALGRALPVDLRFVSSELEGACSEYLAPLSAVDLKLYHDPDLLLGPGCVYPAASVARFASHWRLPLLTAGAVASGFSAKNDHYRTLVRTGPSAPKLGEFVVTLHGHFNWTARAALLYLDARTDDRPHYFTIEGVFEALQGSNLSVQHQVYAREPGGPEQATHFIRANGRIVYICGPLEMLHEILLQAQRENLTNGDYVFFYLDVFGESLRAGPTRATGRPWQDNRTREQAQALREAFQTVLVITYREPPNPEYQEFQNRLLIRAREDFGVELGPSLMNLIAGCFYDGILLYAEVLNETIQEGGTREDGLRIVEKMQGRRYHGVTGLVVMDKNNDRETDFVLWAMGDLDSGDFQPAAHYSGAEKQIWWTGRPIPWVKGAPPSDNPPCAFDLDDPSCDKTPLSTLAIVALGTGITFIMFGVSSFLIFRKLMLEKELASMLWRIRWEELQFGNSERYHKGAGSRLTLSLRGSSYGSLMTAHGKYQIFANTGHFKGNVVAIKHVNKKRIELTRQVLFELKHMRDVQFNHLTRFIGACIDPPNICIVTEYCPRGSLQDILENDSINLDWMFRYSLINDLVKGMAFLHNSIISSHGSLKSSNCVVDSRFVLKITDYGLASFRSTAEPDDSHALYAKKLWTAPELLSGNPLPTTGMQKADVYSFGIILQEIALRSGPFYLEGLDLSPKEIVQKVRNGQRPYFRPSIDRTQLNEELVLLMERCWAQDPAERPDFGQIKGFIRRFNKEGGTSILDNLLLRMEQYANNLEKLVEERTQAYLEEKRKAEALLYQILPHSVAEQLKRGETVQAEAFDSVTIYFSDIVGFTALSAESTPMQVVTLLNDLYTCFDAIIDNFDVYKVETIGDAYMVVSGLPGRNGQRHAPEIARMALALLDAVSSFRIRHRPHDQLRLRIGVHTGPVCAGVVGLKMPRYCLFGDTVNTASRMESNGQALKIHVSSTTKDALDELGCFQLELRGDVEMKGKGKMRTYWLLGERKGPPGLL
Granule exo CP1 – lytic granule exocytosis inhibition; shares compounds with Exocytosis inh; TALL-104 cells, LAMP-1 externalization, flow cytometry; stimulated with PMA plus thapsigargin; inhibition, % at 10 µM; actives 11% (n = 1,500); in the data active = inhibition above about 60%;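 note: 0% = stimulated vehicle wells and 100% = unstimulated wells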
Starred values were filed as active, the others as inactive; i = inactive; ? = inconclusive; . = no result shown. Sampled rows, rich in hits. Any-hit rate of the full collection: about 1.8%.

SMILES | Exocytosis inh | GC-A act | Myeloid diff MLP | NPR2 activator | Granule exo CP1
CC(C)Oc1ccc(C(=O)CCN2CCOCC2)cc1 | 59* | 4 | i | -1 | -11
N#CC1=C(N)Oc2cc(N)ccc2C1c1cccc(Br)c1 (stereo not given) | 72* | 46* | . | 6 | -11
CCC(c1nnnn1-c1ccc2c(c1)OCCO2)N1CCc2ccccc2C1 (stereo not given) | -7 | 1 | i | 6 | .
COc1ccc(OC)c(NC(=O)c2ccccc2N(C)S(=O)(=O)c2ccc(C)cc2)c1 | 61* | -8 | i | 0 | -13
CCCCCCCCCn1c2c(c(=N)c3c1CCC3)CCC2 | 19 | . | . | . | .
CCOC(=O)c1ccc(NC(=O)c2c(N)n(C)c(=O)n(C)c2=O)cc1 | 1 | 2 | i | -5 | .
CN(Cc1ccccc1)c1ncnc2sccc12 | 57* | 9 | i | 1 | -3
CCOC(=O)C1(CCOc2ccccc2)CCN(Cc2cccc(OC)c2OC)CC1 | 75* | 1 | i | 2 | -10
COc1ccccc1N(CC(=O)NCCSCc1ccccc1)S(=O)(=O)c1ccc(C)cc1 | 90* | -1 | i | 4 | 5
CCOc1ccc(C(=O)CCN2CCCCC2)cc1 | 93* | 13 | i | -5 | -11
Cc1ccc(C)c(NC(=O)Cn2nnc(-c3ccncc3)n2)c1 | . | 0 | . | 0 | .
COc1ccc(Cn2ccc3ccc(-c4ccc5ccn(Cc6ccc(F)cc6)c5c4)cc32)cc1 | . | 0 | . | 0 | .
C=CC[C@@H]1NN2C(=O)[C@@H](CCc3ccccc3)[C@@H]3c4ccccc4C=NN3[C@@H]2c2ccccc21 | . | 1 | . | 1 | .
Nn1c(SCC(=O)Nc2ccc3c(c2)OCCO3)nnc1-c1ccccn1 | 0 | -3 | i | 0 | .
CCOC(=O)C1CCN(c2nc3cc(OC)ccc3cc2C#N)CC1 | -1 | -3 | i | 0 | .
COc1cccc(-c2nc(N3CCCCC3)c3ccccc3n2)c1O | 77* | -20 | i | -10 | 9
COC(=O)c1sccc1NC(=S)Nc1ccc(F)cc1F | 60* | 1 | i | 4 | -4
CCOC(=O)Cn1cc(CN2C(C(=O)OC)CN(Cc3ccc(Cl)cc3)CCS2(=O)=O)nn1 (stereo not given) | . | 1 | . | 1 | .
Cc1ccc(-c2cc(-c3ccccc3)[nH]c(=S)c2C#N)cc1 | 1 | 1 | i | 4 | .
CCn1c(COc2ccc(C)cc2)nnc1SCC(=O)C(C)(C)C | 0 | 2 | i | 13 | .
COc1ccccc1C(OC(=O)c1cccs1)C(=O)NCC1CCCO1 (stereo not given) | 61* | -10 | i | -3 | -12
O=C(O/N=C1\C(=O)N(c2ccccc2)c2ccccc21)C1CC1 | 4 | 3 | i | -2 | .
Cc1ccc(Nc2cc(C)nc3ncnn23)c(Cl)c1 | 4 | 4 | i | 2 | .
CCCCCCN1C[C@H](n2cc(-c3ccc(F)cc3)nn2)[C@@H](O)C[C@@H]1c1ccc(C)cc1 | 62* | -4 | i | -6 | -10
Cn1c2ccccc2c2cc(/C=N/NC(=O)c3ccc(O)cc3O)ccc21 | 15 | . | i | . | .
COc1cc2nc(Nc3ccc(F)cc3)nc(N)c2cc1OC | 65* | -6 | i | 2 | -11
CCN(CC)C(=O)C1CCCN(Cc2cccc(Oc3ccccc3)c2)C1 (stereo not given) | 68* | 1 | i | 7 | -13
COc1ccc(C(C(=O)N(C)C2CCCC2)N(Cc2ccc(F)cc2)C(=O)c2csc3ccc(Cl)cc23)cc1OC (stereo not given) | . | -17 | . | -18 | .
CCOC(=O)[C@@H]1[C@H]2COc3ccccc3[C@@H]2N2C(=O)N(c3ccc(Cl)cc3)C(=O)[C@@]12C | 116* | 1 | i | 6 | -13
COc1ccccc1CCN1CCCC(CN(C)CC(C)(C)CO)C1 (stereo not given) | 62* | 1 | i | 1 | -4

Source: PubChem BioAssay
